From PubChem
Shiga inhibitor: A qHTS for Small Molecule Inhibitors of Shiga Toxin. Vero cells, Shiga toxin protein synthesis inhibition reporter. 290,000 compounds, 9.2% hits. inhibition, % at 38.7 µM; in the data active = inhibition mostly above about 28%, no sharp cut-off; inactive = mostly below about 43%; note: 0% is about no effect
Pf growth 48h: Primary qHTS for delayed death inhibitors of the malarial parasite plastid, 48 hour incubation | 310,000 compounds, 5.9% hits | Potency, µM (top dose mostly 28.7 µM), without a hit: top-dose activity change, negative = inhibition, hits mostly inhibitors | P. falciparum luciferase growth in erythrocytes, 48 h; note: potency is the fitted concentration of half-maximal effect; % is set by controls: 0 for no effect and ±100 for the full control effect
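Luciferase-expressing parasites in RBCs, 2% Hct / 0.1% parasitemia final; RPMI 1640 + 0.5% Albumax; 37 C, 5% CO2, one generation; luminescence read-out, lower signal = inhibition.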
Giardia FBPA inh: qHTS Assay for Inhibitors of Fructose-1,6-bisphosphate Aldolase from Giardia Lamblia; purified Giardia FBPA; Potency, µM (highest dose often 59.6 µM), without a hit: at the top dose activity, negative = inhibition, hits mostly inhibitors; 290,000 compounds, 0.71% hits; AID 2451, 2010; note: potency is the fitted concentration of half-maximal effect; % is set by controls: 0 for no effect and ±100 for the full control effect; nearly all actives have a fitted effect of over 55% in size
Target sequence (A8B2U2 whole entry, looked up): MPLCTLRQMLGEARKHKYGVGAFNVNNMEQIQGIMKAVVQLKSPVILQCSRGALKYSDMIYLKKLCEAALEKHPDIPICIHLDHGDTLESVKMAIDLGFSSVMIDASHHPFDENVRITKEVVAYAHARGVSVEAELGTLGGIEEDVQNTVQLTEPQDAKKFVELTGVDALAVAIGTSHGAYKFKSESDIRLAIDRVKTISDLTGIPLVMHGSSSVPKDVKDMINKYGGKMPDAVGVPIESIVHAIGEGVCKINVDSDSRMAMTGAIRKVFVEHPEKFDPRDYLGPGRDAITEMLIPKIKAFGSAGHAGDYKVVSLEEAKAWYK
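40 nM FBPA preincubated 10 min at RT with compound (up to 57.5 uM final), then substrate plus GAPDH/TPI/NAD/arsenate coupling and diaphorase/resazurin added. Fluorescence read after 20 min at RT, 525/598 nm.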
Pf growth 96h: Primary qHTS for delayed death inhibitors of the malarial parasite plastid, 96 hour incubation; Potency, µM (doses to about 28.7 µM), for inactives: top-dose activity change, negative = inhibition, actives largely listed as inhibitors; P. falciparum luciferase reporter growth, 96 h; AID 504834, 2011; 320,000 compounds, 6.9% hits; note: potency is the fitted concentration of half-maximal effect; % is set by controls: 0 for no effect and ±100 for the full control effect
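Two parasite generations (96 h, 37 C, 5% CO2) of compound exposure in infected erythrocytes (0.05% parasitemia, 2% hematocrit). Luciferase-reporter P. falciparum; decreased luminescence indicates inhibited growth, aimed at apicoplast-acting delayed death.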
Cycloheximide cs: Cycloheximide Counterscreen for Small Molecule Inhibitors of Shiga Toxin | cell reporter, cycloheximide protein synthesis inhibition counterscreen | AID 2314, 2010 | max response, % | 300,000 compounds, 12% hits; in the data active = max response mostly above about 13%, no sharp cut-off; inactive = mostly below about 14%; note: read at 38.3 µM for the half of the compounds with a filed dose; 0% is about no effect
NS1 function inh: qHTS Assay for Inhibitors of Influenza NS1 Protein Function | Potency, µM (series often up to 46.1 µM), for inactives: at the top dose activity, positive = more growth | 270,000 compounds, 0.4% hits | AID 2326, 2010; calls by dose curve; note: potency is the fitted concentration of half-maximal effect; actives are rising curves; nearly all actives have a fitted effect of over 50% in size
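OD600 was taken as the measure of yeast growth restored by compound in an NS1-expressing S. cerevisiae strain. Cells had been washed out of glucose medium and diluted 1:100 into galactose -URA medium, pH 6.0.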
* = called active by the depositor; ? = inconclusive; · = no result given; [ ] = another dose, or the depositor's remark. Rows were chosen to be rich in hits. Some 21% of all compounds tested hit in one or more screens of this group. Unless noted, calls come from the whole dose curve; as a rule, active = well fitted curve in the direction sought with a large enough effect; inconclusive = small, poorly fitted or top-dose-only effect, or another doubt; inactive = no such curve, though single readings can be large; an effect the other way counts as inactive or inconclusive.

SMILES	Shiga inhibitor	Pf growth 48h	Giardia FBPA inh	Pf growth 96h	Cycloheximide cs	NS1 function inh
CC1CC(=O)Nc2cc([N+](=O)[O-])ccc2N1 (centres undefined)	-21	23%	0%	-1%	-1	1%
O=C(Nc1ccc2c(c1)OCO2)C1CCN(S(=O)(=O)c2cccs2)CC1	42*	-13%	-14%	3%	8.4*	-14%
Cc1ccccc1CNC(=O)c1ccc2nc(N3CCOCC3)sc2c1	14	14%	-2%	17%	2	-13%
Cc1cccc(NC(=O)c2ccc(COc3ccccc3)o2)n1	40*	27%	·	31%	16*	-25%
COc1ccc(C)cc1NC(=O)c1cc2ccccc2o1	42	?	-3%	14%	40	?
Cc1ccc(C(=O)N2c3ccccc3CC2C)o1 (centres undefined)	92*	85%	2%	3.7µM*	39*	-8%
Cc1cc(NC(=O)CSc2ncnc3c2cnn3-c2cccc(Cl)c2)no1	-4	16%	7%	50%	-5	0%
O=C(O)C1CCN(C(=O)c2ccc3c(c2)OCO3)CC1	6	74%	·	9%	1	-5%
Cc1ccc(-c2nnc(NCc3nc4ccccc4[nH]3)c3ccccc23)cc1S(=O)(=O)N1CCCCC1	8	?	-6%	13µM*	-3	?
CCn1c(C)csc1=NC(=O)c1ccccc1O	107*	111%	-8%	1.7µM*	56*	-69%
Cc1cc(C)c(S(=O)(=O)NCC23C=CC(O2)C2C(=O)N(c4ccccc4)C(=O)C23)c(C)c1 (centres undefined)	-2	0%	·	53%	3	-103%
COc1ccc(S(=O)(=O)N2CCC(C(=O)Nc3ccccc3N3CCCCC3)CC2)cc1OC	-2	0%	2%	8.3µM*	3	10%
Cc1cccc(NC(=O)C2CCN(S(=O)(=O)c3cccc4nonc34)CC2)c1	-5	31%	1%	?	7	-6%
COc1cccc(C(=O)Oc2ccc3ccc(=O)oc3c2)c1	-4	·	4%	12%	-2	0%
O=C(N/N=C\c1c[nH]c2ccccc12)c1ccc(O)cc1	63*	35%	8%	6%	39*	1%
Cc1cccc(/C=N/NC(=O)c2c(-c3ccccc3)noc2C)c1O	-13	9.3µM*	·	6.6µM*	-3	-9%
CC(NC(=O)C(=O)c1cn(CC(=O)N2CCOCC2)c2ccccc12)c1ccccc1 (centres undefined)	10	1%	·	?	-10	-2%
C=C(C)c1cccc(C(C)(C)NC(=O)Nc2ccc(C)cn2)c1	63*	30%	5%	?	21*	5%
CC(C)OCCCn1c(-c2ccco2)nc2nc3ccccc3nc21	21	?	-7%	3.3µM*	13*	-38%
Cc1ccc(C(=O)CSc2ncnc3ccccc23)o1	110*	15%[5.75 µM]	-7%	15%	26*	·
CCCCOc1ccc(-c2nc(SCC(N)=O)n[nH]2)cc1	48	101%	4%	186%	34*	-2%
O=C(/C=C/c1ccccc1[N+](=O)[O-])NCCCN1CCCC1=O	-19	7%	·	-13%	17	1%
COc1cc(OC)cc(C(=O)NNC(=O)c2ccccn2)c1	-5	9.3µM*	2%	?	15	3%
CCN1CCN(c2ccc(S(=O)(=O)N3CCCCC3)cc2NC(=O)COc2ccc(Cl)c(C)c2)CC1	-4	4.7µM*	·	?	1	23%
CC(C)OCCOc1ccc2oc(-c3ccco3)cc(=O)c2c1	27	?	0%	20%	19*	-23%
SMILES	Shiga inhibitor	Pf growth 48h	Giardia FBPA inh	Pf growth 96h	Cycloheximide cs	NS1 function inh
COc1ccc(NS(=O)(=O)c2cn(C)cn2)c(OC)c1	3	15%	-2%	9%	0	-1%
Cc1cc(Nc2cc(F)ccc2C)n2nc(C)nc2n1	9	33%	1%	13%	13	7%
CSc1ncccc1-c1nc2ccccc2[nH]1	51	·	-3%	36%	28*	-71%
O=C(Cc1ccc([N+](=O)[O-])cc1)c1ccc(O)cc1O	61*	36%	13%	-23%	16*	-58%
Cc1ccc(/C=C/C(=O)c2ccccc(=O)c2O)cc1C	77*	8.3µM*	?	9.3µM*	51*	-63%
COc1cc(C(=O)Nc2ccc(C(F)(F)F)cc2)ccc1OCC(=O)N1CCOCC1	·	31%	·	27%	·	·
O=C(CCNC(=O)c1ccccc1)N=Nc1c(O)[nH]c2ccccc12	2	11%	-4%	110%	3	·
CCC(C)N(C(=O)CSc1nnc(C)n1C)C1CCS(=O)(=O)C1 (centres undefined)	·	9%	·	-1%	·	·
Cc1ccc(CN(C(=O)c2csnn2)C(C(=O)NC2CCCC2)c2ccco2)cc1 (centres undefined)	13	0%	-4%	1%	-5	-8%
Cc1ccc(Cc2cnc(N3C(=N)SC(c4ccccc4)C3=O)s2)cc1 (centres undefined)	22	5%	14%	9.3µM*	1	5%
O=C(c1cc(C(F)(F)F)cc(C(F)(F)F)c1)N1CCC2(CCN(Cc3nccs3)CC2)CC1	·	·	7%	·	·	·
CCOC(=O)C(C)N1C(=O)S/C(=C/c2cc(C)n(-c3ccccn3)c2C)C1=O (centres undefined)	114*	23%	-27%	·	31*	-6%
CCc1ccc(NC(=O)Nc2ccsc2C(=O)OC)cc1	42*	268%	-13%	22%	36*	-82%
CC(=O)c1c(C)[nH]c(C(=O)OCc2ccccc2)c1C	120*	128%	-1%	?	38*	-14%
CN1CCN(c2ccc(NC(=O)c3ccc4c(c3)OCCO4)cc2)CC1	81*	100%	-2%	-3%	36*	5%
CCN(CC)S(=O)(=O)c1ccc(F)c(C(=O)NCCC(C)C)c1	18	-21%	5%	4.1µM*	1	-2%
CCCn1nc(C(=O)Nc2nnc(C3CC3)s2)c2ccccc2c1=O	·	-32%	·	?	·	·
Cc1ccc(C(=O)c2sc3c(c2N)c(=O)[nH]c(=O)n3CCc2ccccc2)cc1	-14	?	1%	9.3µM*	0	24%
